The values below come from PubChem BioAssay (NCI).

Assay [1] is described as follows: NCI Yeast Anticancer Drug Screen. Data for the rad50 strain (AID 155).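 Further: 0% = growth of vehicle-only cultures of the same strain.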 To be noted: S. cerevisiae rad50 strain growth inhibition, hits give high values. The essentials:
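Cells are treated with compound, grown, and their growth is then scored against vehicle-only cultures of the same repair-deficient yeast strain.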

A short description of assay [2]: NCI Yeast Anticancer Drug Screen. Data for the mec2-1 strain (AID 157). To be noted: S. cerevisiae mec2-1 strain, hits give high values. The essentials: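 Each compound was tested on mec2-1 yeast, a strain altered in DNA damage repair or cell cycle control. Growth inhibition is reported relative to vehicle.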
Assay [3] is described as follows: NCI Yeast Anticancer Drug Screen. Data for the sgs1 mgt1 strain (AID 161).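 Further: 0% = growth of cultures given vehicle only.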 To be noted: S. cerevisiae sgs1 mgt1 strain, hits give high values. The essentials: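 Mutant yeast exposed to compound; growth scored against vehicle-only wells.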
Assay [4] is described as follows: NCI Yeast Anticancer Drug Screen. Data for the cln2 rad14 strain (AID 165).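 Further: 0% = growth equal to vehicle treated cultures.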 To be noted: S. cerevisiae cln2 rad14 strain, hits give high values. In short, it runs like this: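 Test compounds were added to cln2 rad14 yeast cultures; inhibition of growth was then determined by comparison with vehicle treatment.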
Assay [5] is described as follows: NCI Yeast Anticancer Drug Screen. Data for the bub3 strain (AID 167). To be noted: S. cerevisiae bub3 mutant strain, hits give high values. In short, it runs like this:
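Part of a panel of yeast mutants defective in DNA damage repair or cell cycle regulation. Each strain is grown with compound, and inhibition is calculated relative to solvent-treated cultures.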

The nature of assay [6]: NCI Yeast Anticancer Drug Screen. Data for the mlh1 rad18 strain (AID 175). To be noted: S. cerevisiae mlh1 rad18 strain growth inhibition, hits give high values. The essentials: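 Inhibition values reflect reduced growth of mutant yeast versus vehicle-treated controls following compound exposure; the mutations affect DNA damage repair.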
The mark [7] stands for this setting: at 5.0 µM (retest, dose inferred, filed as 0.5).
Where [8] appears, read: at 50.0 µM (retest, dose inferred, filed as 5.0).

Molecules are shown by their SMILES. About 79,000 compounds went through this panel and 15% of them were active in at least one assay; those are over-represented in the sample as a whole. A number with no mark means an inactive call. Calls of active or inactive are those of the source. No stated cut-off is given here; in the data, active means growth inhibition above about 70%; inactive means the rest.

`OCC(O)C(O)C(O)/C=N\Nc1ccccc1` (stereo not given): the growth inhibition in assay [1] (setting [7]) was 9%; in assay [1] (setting [8]), 19%; in assay [1] (at 50.0 µM) it was 49.6%; in assay [2] (setting [7]) it was -3%; in assay [2] (setting [8]), -6%; in assay [2] (at 50.0 µM), 44.4%. For the same compound, the growth inhibition in assay [3] (setting [7]) was -5%; in assay [3] (setting [8]), 15%; in assay [3] (at 50.0 µM), 39.5%; in assay [4] (setting [7]), -3%; in assay [4] (setting [8]), -7%; in assay [4] (at 50.0 µM), 43%. For the same compound, the growth inhibition in assay [5] (setting [7]) is 1%; in assay [5] (setting [8]), 31%; in assay [5] (at 50.0 µM), 51.5%; in assay [6] (setting [7]), 16%; in assay [6] (setting [8]), 42%; in assay [6] (at 50.0 µM), 18.1%.

With `O=c1ccc2nc3ccccc3ccc-2c1`, the growth inhibition in assay [1] (setting [7]) is -159%; in assay [1] (setting [8]), -139%; in assay [1] (at 50.0 µM), 23%; in assay [2] (setting [7]), -53%; in assay [2] (setting [8]), -55%; in assay [2] (at 50.0 µM), 15.2%. Also, the growth inhibition in assay [3] (setting [7]) was -61%; in assay [3] (setting [8]), -64%; in assay [3] (at 50.0 µM) it was 18.3%; in assay [4] (setting [7]), -46%; in assay [4] (setting [8]) it was -58%; in assay [4] (at 50.0 µM), 20.6%. Moreover, the growth inhibition in assay [5] (setting [7]) is -63%; in assay [5] (setting [8]) it was -79%; in assay [5] (at 50.0 µM), 62%; in assay [6] (setting [7]), -117%; in assay [6] (setting [8]), -110%; in assay [6] (at 50.0 µM), 62.5%.

Consider `CC(C)C1=C(O)C2=C(C(=O)C1=O)C1(C)CCCC(C)(C)C1C(O)C2OC=O` (stereo not given), for which the growth inhibition was 91% (active) in assay [1] (setting [7]); 95% (active) in assay [1] (setting [8]); 92.2% (active) in assay [1] (at 50.0 µM); 100% (active) in assay [2] (setting [7]); 100% (active) in assay [2] (setting [8]); 93.7% (active) in assay [2] (at 50.0 µM). Further, the growth inhibition in assay [3] (setting [7]) was 99% (active); in assay [3] (setting [8]), 100% (active); in assay [3] (at 50.0 µM), 93.5% (active); in assay [4] (setting [7]) it was 81% (active); in assay [4] (setting [8]) it was 99% (active); in assay [4] (at 50.0 µM), 92% (active). Besides, the growth inhibition is 100% (active) in assay [5] (setting [7]); 100% (active) in assay [5] (setting [8]); 92.5% (active) in assay [5] (at 50.0 µM); 98% (active) in assay [6] (setting [7]); 99% (active) in assay [6] (setting [8]); 87.5% (active) in assay [6] (at 50.0 µM).

`CSc1ncnc2nn(C3OC(COC(=O)c4ccccc4)C(OC(=O)c4ccccc4)C3OC(=O)c3ccccc3)nc12` (stereo not given): the growth inhibition is -16% in assay [1] (setting [7]); -1% in assay [1] (setting [8]); -14.8% in assay [1] (at 50.0 µM); -1% in assay [2] (setting [7]); -6% in assay [2] (setting [8]); 17.9% in assay [2] (at 50.0 µM). Moreover, the growth inhibition in assay [3] (setting [7]) was -6%; in assay [3] (setting [8]) it was 1%; in assay [3] (at 50.0 µM) it was -13.6%; in assay [4] (setting [7]) it was -1%; in assay [4] (setting [8]) it was -9%; in assay [4] (at 50.0 µM), 40.3%. For the same compound, the growth inhibition in assay [5] (setting [7]) is -3%; in assay [5] (setting [8]) it was 3%; in assay [5] (at 50.0 µM), -11.2%; in assay [6] (setting [7]) it was -5%; in assay [6] (setting [8]), -3%; in assay [6] (at 50.0 µM), 15.2%.

As to `CCCCCC/C=C/C#CCCCCCCCC(=O)O`, the growth inhibition in assay [1] (setting [7]) was 30%; in assay [1] (setting [8]) it was 15%; in assay [1] (at 50.0 µM), 5.5%; in assay [2] (setting [7]) it was 21%; in assay [2] (setting [8]), 11%; in assay [2] (at 50.0 µM), 9.2%. Also, the growth inhibition was 33% in assay [3] (setting [7]); 37% in assay [3] (setting [8]); 14% in assay [3] (at 50.0 µM); 17% in assay [4] (setting [7]); 16% in assay [4] (setting [8]); 11.8% in assay [4] (at 50.0 µM). Besides, the growth inhibition in assay [5] (setting [7]) was 19%; in assay [5] (setting [8]), 3%; in assay [5] (at 50.0 µM) it was 17.3%; in assay [6] (setting [7]), 57%; in assay [6] (setting [8]), 44%; in assay [6] (at 50.0 µM) it was -88.8%.

Turning to `CCCCCCCCCCCCCCCCCCNC(=S)/N=C/c1c(O)cc(C)oc1=O`, the growth inhibition is 1% in assay [1] (setting [7]); 15% in assay [1] (setting [8]); 16.1% in assay [1] (at 50.0 µM); 8% in assay [2] (setting [7]); 38% in assay [2] (setting [8]); -13.7% in assay [2] (at 50.0 µM). For the same compound, the growth inhibition in assay [3] (setting [7]) was -15%; in assay [3] (setting [8]), 8%; in assay [3] (at 50.0 µM), 57%; in assay [4] (setting [7]) it was 7%; in assay [4] (setting [8]), -13%; in assay [4] (at 50.0 µM), -30.1%. The growth inhibition in assay [5] (setting [7]) is -2%; in assay [5] (setting [8]) it was -8%; in assay [5] (at 50.0 µM), 18.9%; in assay [6] (setting [7]), 10%; in assay [6] (setting [8]), 29%; in assay [6] (at 50.0 µM), 15.9%.

As for `CCC(c1ccc(OC)cc1)C(O)(CC)c1ccc(OC)cc1` (stereo not given), the growth inhibition was -4% in assay [1] (setting [7]); 98% (active) in assay [1] (setting [8]); 99% (active) in assay [1] (at 50.0 µM); -7% in assay [2] (setting [7]); 99% (active) in assay [2] (setting [8]); 98.8% (active) in assay [2] (at 50.0 µM). For the same compound, the growth inhibition in assay [3] (setting [7]) was -11%; in assay [3] (setting [8]) it was 98% (active); in assay [3] (at 50.0 µM), 98.4% (active); in assay [4] (setting [7]), -10%; in assay [4] (setting [8]) it was 99% (active); in assay [4] (at 50.0 µM) it was 98% (active). Also, the growth inhibition is 11% in assay [5] (setting [7]); 99% (active) in assay [5] (setting [8]); 98.9% (active) in assay [5] (at 50.0 µM); -3% in assay [6] (setting [7]); 98% (active) in assay [6] (setting [8]); 98.6% (active) in assay [6] (at 50.0 µM).

`COC(=O)c1nc(=S)[nH]c(C(=O)OC)c1C(=O)c1c(C)[nH]c2ccccc12`: the growth inhibition is -7% in assay [1] (setting [7]); -2% in assay [1] (setting [8]); -25% in assay [1] (at 50.0 µM); -3% in assay [2] (setting [7]); 7% in assay [2] (setting [8]); -5.5% in assay [2] (at 50.0 µM). Also, the growth inhibition was 2% in assay [3] (setting [7]); 1% in assay [3] (setting [8]); -5.15% in assay [3] (at 50.0 µM); 1% in assay [4] (setting [7]); -4% in assay [4] (setting [8]); 30.7% in assay [4] (at 50.0 µM). For the same compound, the growth inhibition in assay [5] (setting [7]) was -6%; in assay [5] (setting [8]), -7%; in assay [5] (at 50.0 µM), -2.3%; in assay [6] (setting [7]), -7%; in assay [6] (setting [8]) it was -2%; in assay [6] (at 50.0 µM), 62.2%.

On to `CC(=O)N1C=C2CCC3c4ccccc4NC3C2CC1` (stereo not given), for which the growth inhibition was -2% in assay [1] (setting [7]); 15% in assay [1] (setting [8]); 33.2% in assay [1] (at 50.0 µM); 1% in assay [2] (setting [7]); 4% in assay [2] (setting [8]); 4.05% in assay [2] (at 50.0 µM). Also, the growth inhibition in assay [3] (setting [7]) was -4%; in assay [3] (setting [8]) it was 13%; in assay [3] (at 50.0 µM), 34.5%; in assay [4] (setting [7]) it was -51%; in assay [4] (setting [8]) it was 0%; in assay [4] (at 50.0 µM), -29.1%. The growth inhibition in assay [5] (setting [7]) is -11%; in assay [5] (setting [8]), 47%; in assay [5] (at 50.0 µM) it was -4.6%; in assay [6] (setting [7]), -7%; in assay [6] (setting [8]), -2%; in assay [6] (at 50.0 µM) it was 19.1%.

Consider `O=C1C=CC(=O)N1CCCCCCN1C(=O)C=CC1=O`, for which the growth inhibition in assay [1] (setting [7]) is 19%; in assay [1] (setting [8]), 99% (active); in assay [1] (at 50.0 µM), 99% (active); in assay [2] (setting [7]) it was 29%; in assay [2] (setting [8]) it was 100% (active); in assay [2] (at 50.0 µM) it was 99.3% (active). Also, the growth inhibition in assay [3] (setting [7]) was 32%; in assay [3] (setting [8]), 99% (active); in assay [3] (at 50.0 µM), 98.8% (active); in assay [4] (setting [7]) it was 16%; in assay [4] (setting [8]), 99% (active); in assay [4] (at 50.0 µM) it was 99.5% (active). Also, the growth inhibition is 20% in assay [5] (setting [7]); 97% (active) in assay [5] (setting [8]); 99.5% (active) in assay [5] (at 50.0 µM); 38% in assay [6] (setting [7]); 99% (active) in assay [6] (setting [8]); 99.2% (active) in assay [6] (at 50.0 µM).
